# Measurements reported in PubChem BioAssay AID1159580 (chemical genetic matrix, 2015).
# The campaign covered roughly 5,500 compounds. About 2,000 (36%) were called active. Inconclusive results (about 18%) are left out. The list shows a part of the results. Unmarked numbers belong to inactive results. Rule as the data show it: active = normalized growth mostly below about 0.91 (no sharp cut-off); inconclusive = no clear call, values can overlap the other calls; inactive = mostly above about 0.92.
# Experiment: chemical genetic growth profiling, strain panel (AID 1159580);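 also: tested at 20 µM; growth read once vehicle control cultures reached saturation at 30 °C; 1 = growth at the plate median or of vehicle wells; lower values mean less growth of the strain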
# Conditions: growth OD
smiles,measurement,setting,value
CCOC(=O)C1=C[C@]2(CC)CCCN3CCc4c(n1c1ccccc41)[C@@H]32,normalized growth,"S. cerevisiae deletion strains, locus YKL009W, strain mrt4, active compounds read low",0.964
same,normalized growth,"S. cerevisiae deletion strains, locus YKL068W, active compounds read low",0.988
same,normalized growth,"S. cerevisiae deletion strains, locus YKL085W, strain MDH1 (second series), active compounds read low",0.992
same,normalized growth,"S. cerevisiae deletion strains, locus YKL085W, strain MDH1, active compounds read low",0.992
same,normalized growth,"S. cerevisiae deletion strains, locus YKL160W, strain elf1, active compounds read low",1.03
same,normalized growth,"S. cerevisiae deletion strains, locus YKL190W, strain CNB1, active compounds read low",0.982
same,normalized growth,"S. cerevisiae deletion strains, locus YKR001C, strain vps1, active compounds read low",0.933
same,normalized growth,"S. cerevisiae deletion strains, locus YKR026C, strain gcn3, active compounds read low",1.01
same,normalized growth,"S. cerevisiae deletion strains, locus YKR091W, strain srl3, active compounds read low",1.01
same,normalized growth,"S. cerevisiae deletion strains, locus YLL001W, strain dnm1, active compounds read low",1.03
same,normalized growth,"S. cerevisiae deletion strains, locus YLL026W, active compounds read low",1.02
same,normalized growth,"S. cerevisiae deletion strains, locus YLL041C, strain sdh2, active compounds read low",1.02
same,normalized growth,"S. cerevisiae deletion strains, locus YLR027C, strain aat2, active compounds read low",1.02
same,normalized growth,"S. cerevisiae deletion strains, locus YLR039C, strain RIC1, active compounds read low",0.924
same,normalized growth,"S. cerevisiae deletion strains, locus YLR058C, strain SHM2, active compounds read low",0.963
same,normalized growth,"S. cerevisiae deletion strains, locus YLR102C, strain apc9, active compounds read low",0.969
same,normalized growth,"S. cerevisiae deletion strains, locus YLR113W, strain HOG1, active compounds read low",1.01
same,normalized growth,"S. cerevisiae deletion strains, locus YLR221C, strain rsa3, active compounds read low",1.02
same,normalized growth,"S. cerevisiae deletion strains, locus YLR258W, strain gsy2, active compounds read low",1.02
same,normalized growth,"S. cerevisiae deletion strains, locus YLR262C, strain YPT6 (second series), active compounds read low",0.996
same,normalized growth,"S. cerevisiae deletion strains, locus YLR262C, strain YPT6, active compounds read low",0.852
same,normalized growth,"S. cerevisiae deletion strains, locus YLR268W, strain sec22, active compounds read low",0.923
same,normalized growth,"S. cerevisiae deletion strains, locus YLR320W, strain mms22, active compounds read low",0.986
same,normalized growth,"S. cerevisiae deletion strains, locus YLR330W, strain CHS5, active compounds read low",0.992
same,normalized growth,"S. cerevisiae deletion strains, locus YLR342W, strain FKS1 (second series), active compounds read low",0.928
same,normalized growth,"S. cerevisiae deletion strains, locus YLR342W, strain FKS1, active compounds read low",1.01
same,normalized growth,"S. cerevisiae deletion strains, locus YLR357W, strain rsc2, active compounds read low",1.07
same,normalized growth,"S. cerevisiae deletion strains, locus YLR370C, strain arc18, active compounds read low",1.02
same,normalized growth,"S. cerevisiae deletion strains, locus YLR371W, strain rom2, active compounds read low",0.985
same,normalized growth,"S. cerevisiae deletion strains, locus YLR384C, strain iki3, active compounds read low",1.04
same,normalized growth,"S. cerevisiae deletion strains, locus YLR418C, strain cdc73, active compounds read low",0.915
same,normalized growth,"S. cerevisiae deletion strains, locus YML016C, strain PPZ1, active compounds read low",0.985
same,normalized growth,"S. cerevisiae deletion strains, locus YML032C, strain rad52, active compounds read low",0.95
same,normalized growth,"S. cerevisiae deletion strains, locus YML120C, strain ndi1, active compounds read low",1.01
same,normalized growth,"S. cerevisiae deletion strains, locus YML124C, strain tub3, active compounds read low",0.979
same,normalized growth,"S. cerevisiae deletion strains, locus YMR058W, strain fet3, active compounds read low",1.02
same,normalized growth,"S. cerevisiae deletion strains, locus YMR078C, strain ctf18, active compounds read low",0.977
same,normalized growth,"S. cerevisiae deletion strains, locus YMR125W, strain sto1, active compounds read low",1.02
same,normalized growth,"S. cerevisiae deletion strains, locus YMR129W, active compounds read low",1.02
same,normalized growth,"S. cerevisiae deletion strains, locus YMR205C, strain PFK2, active compounds read low",0.995
same,normalized growth,"S. cerevisiae deletion strains, locus YMR223W, strain ubp8, active compounds read low",0.961
same,normalized growth,"S. cerevisiae deletion strains, locus YMR231W, strain pep5, active compounds read low",1.02
same,normalized growth,"S. cerevisiae deletion strains, locus YMR263W, strain SAP30, active compounds read low",0.987
same,normalized growth,"S. cerevisiae deletion strains, locus YMR307W, strain GAS1, active compounds read low",1.01
same,normalized growth,"S. cerevisiae deletion strains, locus YNL067W, strain RPL9B, active compounds read low",0.949
same,normalized growth,"S. cerevisiae deletion strains, locus YNL071W, strain lat1, active compounds read low",1.01
same,normalized growth,"S. cerevisiae deletion strains, locus YNL128W, strain TEP1, active compounds read low",0.988
same,normalized growth,"S. cerevisiae deletion strains, locus YNL183C, strain NPR1, active compounds read low",0.947
same,normalized growth,"S. cerevisiae deletion strains, locus YNL209W, strain ssb2, active compounds read low",1.05
same,normalized growth,"S. cerevisiae deletion strains, locus YNL233W, strain BNI4, active compounds read low",0.931
same,normalized growth,"S. cerevisiae deletion strains, locus YNL248C, strain rpa49, active compounds read low",1.05
same,normalized growth,"S. cerevisiae deletion strains, locus YNL250W, strain rad50, active compounds read low",0.978
same,normalized growth,"S. cerevisiae deletion strains, locus YNL271C, strain bni1, active compounds read low",0.981
same,normalized growth,"S. cerevisiae deletion strains, locus YNL298W, strain CLA4, active compounds read low",0.98
same,normalized growth,"S. cerevisiae deletion strains, locus YNL307C, strain MCK1, active compounds read low",0.879 (active)
same,normalized growth,"S. cerevisiae deletion strains, locus YNL322C, strain KRE1 (second series), active compounds read low",1.02
same,normalized growth,"S. cerevisiae deletion strains, locus YNL322C, strain KRE1, active compounds read low",0.986
same,normalized growth,"S. cerevisiae deletion strains, locus YNR049C, strain mso1, active compounds read low",1.02
same,normalized growth,"S. cerevisiae deletion strains, locus YNR052C, strain pop2, active compounds read low",0.979
same,normalized growth,"S. cerevisiae deletion strains, locus YOL006C, strain TOP1, active compounds read low",0.803
same,normalized growth,"S. cerevisiae deletion strains, locus YOL012C, strain htz1",0.935
same,normalized growth,"S. cerevisiae deletion strains, locus YOL147C, strain pex11, active compounds read low",0.984
same,normalized growth,"S. cerevisiae deletion strains, locus YOR001W, strain rrp6, active compounds read low",1.02
same,normalized growth,"S. cerevisiae deletion strains, locus YOR061W, strain CKA2, active compounds read low",0.964
same,normalized growth,"S. cerevisiae deletion strains, locus YOR069W, strain VPS5, active compounds read low",0.986
same,normalized growth,"S. cerevisiae deletion strains, locus YOR070C, strain gyp1, active compounds read low",1.01
same,normalized growth,"S. cerevisiae deletion strains, locus YOR080W, strain dia2, active compounds read low",1.03
same,normalized growth,"S. cerevisiae deletion strains, locus YOR083W, strain WHI5, active compounds read low",1.01
same,normalized growth,"S. cerevisiae deletion strains, locus YOR106W, strain vam3, active compounds read low",1.04
same,normalized growth,"S. cerevisiae deletion strains, locus YOR136W, strain idh2, active compounds read low",0.978
same,normalized growth,"S. cerevisiae deletion strains, locus YOR144C, strain elg1, active compounds read low",0.994
same,normalized growth,"S. cerevisiae deletion strains, locus YOR184W, strain ser1, active compounds read low",0.859 (active)
same,normalized growth,"S. cerevisiae deletion strains, locus YOR231W, strain MKK1, active compounds read low",1.02
same,normalized growth,"S. cerevisiae deletion strains, locus YOR265W, strain rbl2, active compounds read low",1.02
same,normalized growth,"S. cerevisiae deletion strains, locus YOR270C, strain vph1, active compounds read low",0.957
same,normalized growth,"S. cerevisiae deletion strains, locus YOR290C, strain snf2, active compounds read low",1.01
same,normalized growth,"S. cerevisiae deletion strains, locus YOR316C, strain cot1, active compounds read low",0.974
same,normalized growth,"S. cerevisiae deletion strains, locus YPL051W, strain arl3, active compounds read low",1.01
same,normalized growth,"S. cerevisiae deletion strains, locus YPL055C, strain LGE1, active compounds read low",0.887
same,normalized growth,"S. cerevisiae deletion strains, locus YPL078C, strain atp4, active compounds read low",1.01
same,normalized growth,"S. cerevisiae deletion strains, locus YPL106C, strain sse1, active compounds read low",1.03
same,normalized growth,"S. cerevisiae deletion strains, locus YPL240C, strain hsp82, active compounds read low",1.04
same,normalized growth,"S. cerevisiae deletion strains, locus YPL256C, strain CLN2, active compounds read low",0.999
same,normalized growth,"S. cerevisiae deletion strains, locus YPR119W, strain clb2, active compounds read low",0.986
same,normalized growth,"S. cerevisiae deletion strains, locus YPR141C, strain kar3, active compounds read low",0.986
same,normalized growth,"S. cerevisiae deletion strains, locus YPR163C, strain tif3, active compounds read low",0.936
same,normalized growth,"S. cerevisiae deletion strains, locus YPR167C, strain met16, active compounds read low",0.989
same,normalized growth,"S. cerevisiae deletion strains, strain wtn01, active compounds read low",0.993
same,normalized growth,"S. cerevisiae strains, strain wild type, active compounds read low",0.974
